Source: PubChem BioAssay (NCI)
The panel holds about 83,000 compounds, 20% with a hit somewhere; the sample as a whole holds those more often.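 Each cell line was grown in a 96-well plate and treated with one concentration of compound for 48 hours. Values below 10 were considered active.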 Activity calls are given as the source filed them.

system: SNB-19 CNS; test: NCI-60 one-dose screen, 48 h (100 = growth as untreated, 0 = no growth, -100 = all killed); details: 10 µM unless noted

SMILES	growth
CNC(=O)c1cc(Oc2ccc(CC(=O)Nc3cc(C(C)(C)C)cn3C)cc2)ccn1	69.9% (inactive)
COc1ccccc1C(=O)O/N=C(\N)Cc1cccc2ccccc12	87.7% (inactive)
COc1cc(/C=C2\CN(C)C/C(=C\c3cc(CN4CCOCC4)c(O)c(OC)c3)C2=O)cc(CN2CCOCC2)c1O	58.5% (inactive)
O=C1c2ccc3c4c(ccc(c24)C(=O)N1CCCCO)C(=O)N(CCCCO)C3=O	91.4% (inactive)
COc1ccc(-c2cc(=O)c3c(OC)c4ccoc4c(/C=C/C=O)c3o2)cc1	49% (inactive)
COc1ccc2occ(C3=C(c4c[nH]c5ccccc45)C(=O)NC3=O)c2c1	51.1% (inactive)
CCCC(=O)CC(C)=O.CCCC(=O)CC(C)=O.[Cu]	110% (inactive)
O=C(Nc1ccc(N2CCNCC2)cc1)c1[nH]ncc1Nc1cc(C2CC2)ncn1	65.4% (inactive)
Nc1ccc(-c2nc3cc(Oc4ccc(Oc5ccc6[nH]c(-c7ccc(N)cc7)nc6c5)cc4)ccc3[nH]2)cc1	110% (inactive)
Oc1c(CN2CCN(c3ccccc3F)CC2)cc(Br)c2cccnc12	-16.6% (active)
CC(=Nc1ccccc1)C1=C(O)C(Cc2ccc(F)cc2)NC1=O (stereo not drawn)	42.4% (inactive)
NCCOc1ncccc1/C=C1\c2ccccc2-c2ccc(F)cc21	16% (inactive)
CCOC(=O)C1=C(C)N=c2s/c(=C\c3cc(Cl)ccc3O)c(=O)n2C1c1ccc(OC)cc1 (stereo not drawn)	99% (inactive)
CCCCC(O)(c1ccc(Cl)cc1)C(CN1CCOCC1)c1ccc(Cl)cc1 (stereo not drawn)	60.1% (inactive)
O=C(/C=C/c1ccc(C(F)(F)F)cc1)c1ccc(Nc2nc(NCCO)nc(Nc3ccc(Cl)cc3)n2)cc1	76% (inactive)
OC(c1ccccc1)c1nnc(SCc2ccccc2)n1Cc1ccccc1 (stereo not drawn)	79.7% (inactive)
CCOC(=O)c1cnc2ccc(Cl)cc2c1NCCCN(C)C	24.5% (inactive)
CC(=O)c1ccc(Cc2ccc(C(C)=O)s2)s1	98.8% (inactive)
CCCCC1CCc2cccc3c(SCC(=O)N(C)c4ccc(Cl)cc4)cc[n+]1c23 (stereo not drawn)	97.2% (inactive)
CCN1C(=O)N(CC)C2C1NN=c1s/c(=C3\C(=O)N(C(C)C)c4ccccc43)c(=O)n12 (stereo not drawn)	31.3% (inactive)

SMILES	growth
Cc1ccc2cccc(Oc3ccc(Nc4ncnc5onc(-c6ccccc6)c45)cc3)c2n1	92.3% (inactive)
O=C(NC1C(O)OC(CO)C(O)C1O)NS(=O)(=O)c1ccc(Cl)cc1 (stereo not drawn)	101% (inactive)
O=C(Cc1ccccc1)NC(c1ccc(Cl)cc1)c1c(O)ccc2ccccc12 (stereo not drawn)	20.8% (inactive)
CC(=O)c1ccc2oc(=O)n(Cc3ccc(C#N)cc3)c(=O)c2c1	104% (inactive)
O=C(O)CCC(=O)c1ccc(C2CCCCCC2)cc1	93.2% (inactive)
COc1ccc(Cn2c(Br)c3c(c2-c2cc(OC)c(OC)c(OC)c2)CCc2sc(NC(=O)c4ccc(OC)cc4)nc2-3)cc1	98.5% (inactive)
O=c1c2cc(F)ccc2sc2c(Nc3ccncc3)nc3ccccc3c12	25.5% (inactive)
N#Cc1c(N)nc2c(c1N)C(c1ccc(F)cc1)c1ccc(N)cc1O2 (stereo not drawn)	127% (inactive)
CC(=S)NC(=O)C(=O)/C=C1/NC(=O)C(=O)S1	106% (inactive)
CCOC(=O)c1cc2c(n1Cc1ccccc1OC)-c1oncc1CCC2	59.6% (inactive)
COc1cc(/C=C2\CN(C)C/C(=C\c3cc(CN4CCCC4)c(O)c(OC)c3)C2=O)cc(CN2CCCC2)c1O	74.7% (inactive)
COc1c(B(O)O)cccc1-c1nc2ccc3[nH]ncc3c2c2c1C1CCC2C1 (stereo not drawn)	74% (inactive)
COc1cc(OC)cc(N2C(=O)N(Cc3ccc(C(C)(C)C)cc3)c3ccccc3S2(=O)=O)c1	94.7% (inactive)
C[C@@H](C(=O)NCCCC#Cc1cnc(Nc2ccc(C#N)cc2)nc1NC1CC1)N(C)C(=O)/C=C/CN(C)C	58.9% (inactive)
NCCNc1nc2ccccc2c2c(=O)c3cc(F)cc(Cl)c3sc12	81.4% (inactive)
c1ccc2cc3c(Nc4ccc(N5CCOCC5)cc4)ccnc3cc2c1	94.3% (inactive)
O=C(Cn1cc(COc2ncnc3c2cnn3-c2ccccc2)nn1)Nc1ccccn1	90.8% (inactive)
CNCCNc1nc2ccccc2c2c(=O)c3cccc(C)c3sc12	53.2% (inactive)
Cn1nc(C(C)(C)C)cc1NC(=O)Cc1ccc(/C=C2\C(=O)Nc3ccccc32)cc1	63.9% (inactive)

system: U251 CNS; test: as above; details: 10 µM unless noted

SMILES	growth
CNC(=O)c1cc(Oc2ccc(CC(=O)Nc3cc(C(C)(C)C)cn3C)cc2)ccn1	88.6% (inactive)
COc1ccccc1C(=O)O/N=C(\N)Cc1cccc2ccccc12	90.9% (inactive)
COc1cc(/C=C2\CN(C)C/C(=C\c3cc(CN4CCOCC4)c(O)c(OC)c3)C2=O)cc(CN2CCOCC2)c1O	20.7% (inactive)
O=C1c2ccc3c4c(ccc(c24)C(=O)N1CCCCO)C(=O)N(CCCCO)C3=O	72.3% (inactive)
COc1ccc(-c2cc(=O)c3c(OC)c4ccoc4c(/C=C/C=O)c3o2)cc1	16.4% (inactive)
COc1ccc2occ(C3=C(c4c[nH]c5ccccc45)C(=O)NC3=O)c2c1	43.6% (inactive)
CCCC(=O)CC(C)=O.CCCC(=O)CC(C)=O.[Cu]	99.9% (inactive)
O=C(Nc1ccc(N2CCNCC2)cc1)c1[nH]ncc1Nc1cc(C2CC2)ncn1	68.6% (inactive)
Nc1ccc(-c2nc3cc(Oc4ccc(Oc5ccc6[nH]c(-c7ccc(N)cc7)nc6c5)cc4)ccc3[nH]2)cc1	96.6% (inactive)
Oc1c(CN2CCN(c3ccccc3F)CC2)cc(Br)c2cccnc12	-83.5% (active)
CC(=Nc1ccccc1)C1=C(O)C(Cc2ccc(F)cc2)NC1=O (stereo not drawn)	28.2% (inactive)
NCCOc1ncccc1/C=C1\c2ccccc2-c2ccc(F)cc21	8.04% (active)
CCOC(=O)C1=C(C)N=c2s/c(=C\c3cc(Cl)ccc3O)c(=O)n2C1c1ccc(OC)cc1 (stereo not drawn)	85.4% (inactive)
CCCCC(O)(c1ccc(Cl)cc1)C(CN1CCOCC1)c1ccc(Cl)cc1 (stereo not drawn)	23.1% (inactive)
O=C(/C=C/c1ccc(C(F)(F)F)cc1)c1ccc(Nc2nc(NCCO)nc(Nc3ccc(Cl)cc3)n2)cc1	-41.8% (active)
OC(c1ccccc1)c1nnc(SCc2ccccc2)n1Cc1ccccc1 (stereo not drawn)	87.5% (inactive)
CCOC(=O)c1cnc2ccc(Cl)cc2c1NCCCN(C)C	8.33% (active)
CC(=O)c1ccc(Cc2ccc(C(C)=O)s2)s1	98% (inactive)
CCCCC1CCc2cccc3c(SCC(=O)N(C)c4ccc(Cl)cc4)cc[n+]1c23 (stereo not drawn)	108% (inactive)
CCN1C(=O)N(CC)C2C1NN=c1s/c(=C3\C(=O)N(C(C)C)c4ccccc43)c(=O)n12 (stereo not drawn)	20.6% (inactive)

SMILES	growth
Cc1ccc2cccc(Oc3ccc(Nc4ncnc5onc(-c6ccccc6)c45)cc3)c2n1	70% (inactive)
O=C(NC1C(O)OC(CO)C(O)C1O)NS(=O)(=O)c1ccc(Cl)cc1 (stereo not drawn)	103% (inactive)
O=C(Cc1ccccc1)NC(c1ccc(Cl)cc1)c1c(O)ccc2ccccc12 (stereo not drawn)	1.3% (active)
CC(=O)c1ccc2oc(=O)n(Cc3ccc(C#N)cc3)c(=O)c2c1	105% (inactive)
O=C(O)CCC(=O)c1ccc(C2CCCCCC2)cc1	96% (inactive)
COc1ccc(Cn2c(Br)c3c(c2-c2cc(OC)c(OC)c(OC)c2)CCc2sc(NC(=O)c4ccc(OC)cc4)nc2-3)cc1	98.6% (inactive)
O=c1c2cc(F)ccc2sc2c(Nc3ccncc3)nc3ccccc3c12	-33% (active)
N#Cc1c(N)nc2c(c1N)C(c1ccc(F)cc1)c1ccc(N)cc1O2 (stereo not drawn)	102% (inactive)
CC(=S)NC(=O)C(=O)/C=C1/NC(=O)C(=O)S1	111% (inactive)
CCOC(=O)c1cc2c(n1Cc1ccccc1OC)-c1oncc1CCC2	36.7% (inactive)
COc1cc(/C=C2\CN(C)C/C(=C\c3cc(CN4CCCC4)c(O)c(OC)c3)C2=O)cc(CN2CCCC2)c1O	25.8% (inactive)
COc1c(B(O)O)cccc1-c1nc2ccc3[nH]ncc3c2c2c1C1CCC2C1 (stereo not drawn)	66.4% (inactive)
COc1cc(OC)cc(N2C(=O)N(Cc3ccc(C(C)(C)C)cc3)c3ccccc3S2(=O)=O)c1	95.9% (inactive)
C[C@@H](C(=O)NCCCC#Cc1cnc(Nc2ccc(C#N)cc2)nc1NC1CC1)N(C)C(=O)/C=C/CN(C)C	21.4% (inactive)
NCCNc1nc2ccccc2c2c(=O)c3cc(F)cc(Cl)c3sc12	-84.3% (active)
c1ccc2cc3c(Nc4ccc(N5CCOCC5)cc4)ccnc3cc2c1	94.7% (inactive)
O=C(Cn1cc(COc2ncnc3c2cnn3-c2ccccc2)nn1)Nc1ccccn1	95.7% (inactive)
CNCCNc1nc2ccccc2c2c(=O)c3cccc(C)c3sc12	25.4% (inactive)
Cn1nc(C(C)(C)C)cc1NC(=O)Cc1ccc(/C=C2\C(=O)Nc3ccccc32)cc1	55.5% (inactive)
